The source of these data is the OligoGym collection.
Also: reference of the scale not given here.

The target of the first test is NMRAL1. Put plainly: pooled miR-30 sensor sort-seq; sequence = guide strand. The conditions noted are these: shRNA.
On to TTCTGCACCTTGCAGCCTCAGC, for which the sensor-assay potency score (higher = more potent) is -0.852.
In turn, TTTGCTGCCTTCTTCCTAGGGT showed a sensor-assay potency score (higher = more potent) of 0.121.
Same read-out and setting: for TAGTCCTCAGGAGTCATCTTGG the value was -0.467; for TCGGGTCACCACTCGAACCTTG, -0.891.
The sequence TTGGCATCGTGCACGACCTTGC gave a sensor-assay potency score (higher = more potent) of 0.214.
Consider TCCTTTGCTGCCTTCTTCCTAG, for which the sensor-assay potency score (higher = more potent) is -1.25.
On to TACTCCTCGGCCGTGTGCCTGC, for which the sensor-assay potency score (higher = more potent) was -0.836.
As for TAATTGGTCACGATGAAGGTGG, the sensor-assay potency score (higher = more potent) was -0.074.
As to TTGATGTTCTCCAGGCCGCTGT, the sensor-assay potency score (higher = more potent) is -0.625.
On the same count and under the same terms, for TACTTCTGCACCTTGCAGCCTC the value was -0.418.

A further test deals with NMUR2. The test is described as above. The conditions noted are these: shRNA.
In turn, TTGTTCTTGACATCTGTTCACT registered a sensor-assay potency score (higher = more potent) of -0.626.
Sequence TTTGAATATTTGCATTCCCTTC yielded a sensor-assay potency score (higher = more potent) of -0.976.
On to TTGACTGATTTTCTGCAGGGTC, for which the sensor-assay potency score (higher = more potent) was -0.256.
Same read-out and setting: for TTGAACACAGCAGCCAGGGATT the value was -1.59.
TAGTTTGTTCTTGACATCTGTT: the sensor-assay potency score (higher = more potent) is -0.227.
Regarding TTTCTTTAGTCTGAGTGCCATG, the sensor-assay potency score (higher = more potent) was -1.41.
The sequence TTCTTGACATCTGTTCACTAGA came in with a sensor-assay potency score (higher = more potent) of -0.341.
Sequence TTGTTGACTGATTTTCTGCAGG had a sensor-assay potency score (higher = more potent) of -0.441.
Take TGGATCTTCTAGTTTCTGCTGG: the sensor-assay potency score (higher = more potent) was determined as 0.385.
TTGGGGACCTATATCTTCGGTC: the sensor-assay potency score (higher = more potent) is -0.773.
With TTTGTCTTTCTTTAGTCTGAGT, the sensor-assay potency score (higher = more potent) was -1.1.
Sequence TACATGAGTTGTAAGAGCCATT registered a sensor-assay potency score (higher = more potent) of -0.996.
